Measured values published in PubChem BioAssay (NCATS).
Results filed as inconclusive are left out. The source made the active and inactive calls. Calls follow the shape of the dose curve; as a rule, active = well fitted inhibition curve with a large enough effect; inconclusive = small, poorly fitted or top-dose-only effect; inactive = flat fitted curve, though single readings scatter.

system: CRL-7250; assay: qHTS assay to identify novel small-molecules to repurpose for Merkel cell carcinoma treatment (AID 1296009); settings: MCC and control cell lines, CellTiter-Glo viability, 72 h; series mostly up to 92 µM; activity change, negative = cytotoxicity: at the top concentration; also: nearly all actives have a fitted effect of over 60% in size
How it was run: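 CellTiter-Glo luminescence after 72 hr compound exposure at 37 degree celsius gave cell viability. Libraries NPC and MIPE were run as 8- and 11-point dose responses; RLUs normalized to DMSO (negative) and no-cell (cytotoxicity) controls.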

Row | Structure (SMILES) | outcome
1 | CC1(C)CC[C@]2(C(=O)O)[C@H](O)C[C@]3(C)C(=CCC4[C@@]5(C)CC[C@H](O[C@@H]6O[C@H](CO[C@@H]7OC[C@H](O)[C@H](O)[C@H]7O[C@@H]7OC[C@H](O)[C@H](O)[C@H]7O)[C@@H](O)[C@H](O)[C@H]6O)C(C)(C)C5CC[C@]43C)[C@@H]2C1 (some centres undefined) | inactive [at 9.27 µM]
2 | CC(C)(O)C1CCC(C)(C2CCC3(C)C4CCC5C(C)(C(=O)OC6OC(CO)C(O)C(O)C6O)C(O)CC(O)C56CC46CCC23C)O1 (centres undefined) | inactive [at 17.4 µM]
3 | CC1(C)CC[C@]2(C(=O)O[C@@H]3O[C@H](CO)[C@@H](O)[C@H](O)[C@H]3O)CC[C@]3(C)C(=CCC4[C@@]5(C)C[C@@H](O)[C@H](O)[C@](C)(C=O)C5CC[C@]43C)[C@@H]2[C@@H]1O (some centres undefined) | inactive [at 17.4 µM]
4 | CC1=C[C@@H]2[C@H]3[C@@H]4O[C@@](C)(CC[C@H]4O)[C@H]3CC(=O)[C@]23C(=O)N[C@@H](CC(C)C)[C@@H]3[C@@H]1C | inactive
5 | C/C=C(\C)C(=O)OC1C2(O)CC3=C4CC(=O)OC(c5ccoc5)C4(C)CCC3C(C)(C2=O)C(C(OC(C)=O)C(=O)OC)C1(C)C (centres undefined) | inactive [at 17.4 µM]
6 | CNc1cc2[nH]c(=O)n(-c3ccc(NC(=O)NS(=O)(=O)c4ccc(Cl)s4)cc3)c(=O)c2cc1F | inactive
7 | c1nc(NC2CCCCCC2)c2cc(CNC[C@H]3CCCO3)sc2n1 | inactive
8 | CC[C@@H](Nc1c(Nc2cccc(C(=O)N(C)C)c2O)c(=O)c1=O)c1ccc(C)o1 | inactive
9 | Cc1cc(Nc2nc(NC(C)c3ncc(F)cn3)ncc2Cl)n[nH]1 (centres undefined) | inactive
10 | COCC1OC(OC(C)(C)C2CCC3(C)C=C(C4CCC5C4(C)CC(O)C4OC(C(C)(C)O)CCC45C)CCC3O2)C(NC(C)=O)C(O)C1O (centres undefined) | inactive [at 17.4 µM]
11 | CC1=C2CC(=O)C(C)CC/C=C(\C)CC2OC1=O (centres undefined) | inactive
12 | CC(=O)N[C@@H](CCCCN)C(=O)N(C)[C@@H](CC(C)C)C(=O)N[C@H](C(=O)N(C)[C@@H](Cc1ccccc1)C(=O)N[C@H](Cc1ccccc1)C(N)=O)C(C)C | inactive [at 4.96 µM]
13 | O=C(/C=C/c1ccccc1)OC[C@H]1O[C@@H](OC(=O)c2cc(O)c(O)c(O)c2)[C@H](O)[C@@H](O)[C@@H]1O | inactive [at 17.4 µM]
14 | C=C1CC2C3(C)C(O)CC(=O)C(C)(C)C3C(O)C(OC(C)=O)C2(C)C2C(=O)OC(C)(C(=O)OC)C(=O)C12C (centres undefined) | inactive [at 17.4 µM]
15 | C[C@H]1CCN2C[C@]34C[C@@]5(C(=O)Nc6c5ccc5c6OC=CC(C)(C)O5)C(C)(C)C3C[C@]12C(=O)N4C (some centres undefined) | inactive [at 17.4 µM]
16 | C=C1C(=O)OC[C@H]2C(C(=O)O)=CC3CC(C)(C)C[C@@]132 (some centres undefined) | inactive
17 | NCCOCCOCCNC(=O)Cc1ccc(Nc2nc(NCc3ccc(F)cc3)nc(NCC3CCCCC3)n2)cc1 | inactive
18 | COc1cc(C(=O)O)ccc1OC1OC(CO)C(O)C(O)C1O (centres undefined) | inactive
19 | Cc1[nH]cnc1C1CCN(c2nc3cccc4c3n2CCC4=O)CC1 | inactive
20 | CC1CCC2(C(=O)OC3OC(CO)C(O)C(O)C3O)CCC3(C)C(=CCC4C5(C)CCC(O)C(C)(CO)C5CCC43C)C2C1(C)O (centres undefined) | inactive [at 17.4 µM]

Row | Structure (SMILES) | outcome
21 | CC(=O)O[C@H]1C[C@@H](O)C(C)(C)C2C[C@@H](OC(C)=O)[C@@]3(C)C4=CCC(C(CO)CC(O)C5OC5(C)C)[C@]4(C)CCC3[C@]21C (some centres undefined) | inactive [at 17.4 µM]
22 | O=C(NCCCN1CCC2(CC1)OCc1ccccc12)[C@H]1CCCN1Cc1ccccc1 | inactive
23 | C[C@@H]1O[C@@H](O[C@@H]2[C@@H](O[C@@H]3O[C@@H](C)[C@H](O[C@@H]4OC[C@H](O)[C@H](O[C@@H]5OC[C@@H](O)[C@H](O)[C@H]5O)[C@H]4O)[C@@H](O[C@@H]4OC[C@](O)(CO)[C@H]4O)[C@H]3O)[C@H](OC(=O)[C@]34CCC(C)(C)C[C@H]3C3=CCC5[C@@]6(C)C[C@H](O)[C@H](O[C@@H]7O[C@H](CO[C@@H]8OC[C@H](O)[C@H](O)[C@H]8O)[C@@H](O)[C@H](O)[C@H]7O)C(C)(C)C6CC[C@@]5(C)[C@]3(C)C[C@H]4O)OC[C@H]2O)[C@H](O)[C@H](O)[C@H]1O (some centres undefined) | inactive [at 9.27 µM]
24 | Cc1onc(-c2ccccc2Cl)c1C(=O)N(C)c1ccc(Cl)cc1 | inactive
25 | O=C(Nc1c(-c2cccs2)nc2ccccn12)c1ccc(Cl)cc1 | inactive
26 | NC(=O)c1cccc(-c2cc(O)cc(OC(=O)NC3CCCCC3)c2)c1 | inactive [at 17.4 µM]
27 | CC(C)CC(=O)n1cc(C(N)=O)c(=O)cc1C(O)c1ccccc1 (centres undefined) | inactive
28 | C=CC1(C)CC(OC(=O)/C(C)=C\COC(C)=O)C(C(=C)C(=O)O)C(O)C1C(=C)CO (centres undefined) | inactive [at 17.4 µM]
29 | CC1(C)CCCC2(C)C1C(O)C=C(CO)C2(O)CO (centres undefined) | inactive
30 | Cc1occc(=O)c1O[C@@H]1O[C@H](CO[C@@H]2OC[C@](O)(CO)[C@H]2O)[C@@H](O)[C@H](O)[C@H]1O | inactive [at 17.4 µM]
31 | CCC/C=C/C=C/C1CC(O)C2(O)C(=O)OCC12 (centres undefined) | inactive
32 | C[C@@H]1O[C@@H](O[C@H]2[C@H](OC(=O)[C@]34CCC(C)(C)C[C@H]3C3=CCC5[C@@]6(C)C[C@H](O)[C@H](O[C@@H]7O[C@H](C(=O)O)[C@@H](O)[C@H](O)[C@H]7O)[C@@](C)(CO)C6[C@H](O)C[C@@]5(C)[C@]3(C)C[C@H]4O)O[C@@H](CO)[C@@H]2O)[C@H](O)[C@H](O)[C@H]1O[C@@H]1OC[C@@H](O)[C@H](O[C@H]2OC[C@](O)(CO)[C@H]2O)[C@H]1O (some centres undefined) | inactive [at 9.27 µM]
33 | CC(/C=C/C1(O)C(C)(C)CC(O)CC1(C)O)OC1OC(CO)C(O)C(O)C1O (centres undefined) | inactive [at 17.4 µM]
34 | C[C@]1(O)CC[C@@H]2C(C(=O)O)=CO[C@@H](O[C@@H]3O[C@H](COC(=O)/C=C/c4ccc(O)c(O)c4)[C@@H](O)[C@H](O)[C@H]3O)[C@@H]21 | inactive [at 17.4 µM]
35 | CC(C)C1=CC2=CCC3[C@](C)(CCC[C@@]3(C)C(=O)O)C2CC1=O (some centres undefined) | inactive
36 | COc1ncc2cc(C(=O)Nc3cc(C(=O)NCc4cccc(Cl)c4)ccc3Cl)c(=O)[nH]c2n1 | inactive
37 | CC(O)C/C=C/C=C/C(=O)OC1C=C2COC(=O)C2(O)C2(C)CCCC(C)(C)C12 (centres undefined) | inactive
38 | O=C(NCc1ccc(F)cc1)C(=O)c1c[nH]c2ccccc12 | inactive
39 | CCC/C=C/C(=O)O[C@H]1CC(C)(C)CC2[C@@]13[C@H](O)C[C@]1(C)[C@@]2(CCC2[C@@]4(C)CC[C@H](O[C@@H]5O[C@H](C(=O)O)[C@@H](O)[C@H](O[C@@H]6O[C@H](CO)[C@H](O)[C@H](O)[C@H]6O[C@@H]6O[C@@H](C)[C@H](O)[C@@H](O)[C@H]6O[C@@H]6OC[C@](O)(CO)[C@H]6O)[C@H]5O[C@@H]5O[C@H](CO)[C@H](O)[C@H](O)[C@H]5O)C(C)(C)C4CC[C@]21C)O[C@H]3O (some centres undefined) | inactive [at 9.27 µM]
